Screening results: PubChem BioAssay, National Center for Advancing Translational Sciences (NCATS)
Rows were chosen to be rich in hits. Some 18% of all compounds tested hit in one or more screens of this group.
TDP1 inh – TDP1 (human) enzyme inhibition; Potency, µM (top dose mostly 130 µM), most hits filed as inhibitors; actives 0.28% (n = 350,000); recombinant TDP1, AlphaScreen DNA substrate cleavage; AID 485290; Q9NUW8; further: nearly all actives have a fitted effect of over 40% in size
Target sequence (Q9NUW8 whole entry, looked up): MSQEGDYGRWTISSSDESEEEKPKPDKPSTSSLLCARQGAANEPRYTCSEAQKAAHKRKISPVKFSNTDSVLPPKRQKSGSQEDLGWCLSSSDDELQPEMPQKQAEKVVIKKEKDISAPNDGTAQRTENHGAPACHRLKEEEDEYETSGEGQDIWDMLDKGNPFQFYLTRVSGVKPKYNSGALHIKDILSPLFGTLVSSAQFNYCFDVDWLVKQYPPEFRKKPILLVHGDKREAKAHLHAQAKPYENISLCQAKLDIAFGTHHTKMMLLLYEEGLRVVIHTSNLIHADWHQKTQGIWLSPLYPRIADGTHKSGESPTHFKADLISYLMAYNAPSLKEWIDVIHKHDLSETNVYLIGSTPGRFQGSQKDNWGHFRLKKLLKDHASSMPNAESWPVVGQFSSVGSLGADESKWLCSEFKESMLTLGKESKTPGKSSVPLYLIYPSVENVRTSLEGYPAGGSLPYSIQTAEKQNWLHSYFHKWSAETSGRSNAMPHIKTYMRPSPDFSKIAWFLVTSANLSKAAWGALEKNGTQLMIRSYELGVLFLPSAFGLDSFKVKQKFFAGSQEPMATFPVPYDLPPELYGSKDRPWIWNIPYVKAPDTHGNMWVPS
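AlphaScreen read-out: signal falls as enzyme removes the 3' tyrosine-FITC from a 5'-biotinylated DNA oligo (15 nM, 5 min, RT). Enzyme was E. coli-made recombinant Tdp1 at 1 nM, exposed to compound for 15 min beforehand; beads 10 ug/ml, 10 min.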
DT40 TDP1 no CPT – qHTS for Inhibitors of human tyrosyl-DNA phosphodiesterase 1 (TDP1): qHTS in cells in absence of CPT. DT40 Tdp1-/- hTDP1 cells, no CPT, ATP luminescence, 48 h. Potency, µM (series often up to 46.2 µM), actives largely listed as inhibitors. actives 15% (n = 420,000); further: nearly all actives have a fitted effect of over 55% in size
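Camptothecin absent (DMSO only). Human TDP1-complemented DT40 knockout cells, 400 cells/well, 37 °C for minimum 48 hr; ATP measured via CellTiter-Glo, 30 min dark incubation, luminescence.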
CtBP-E1A inh – blocks the CtBP interaction with E1A | AlphaScreen GST-E1A/His-CtBP binding, 1536-well; stronger effect = lower value | activity change, % (no concentration beside the values) | actives 0.49% (n = 340,000) | AID 651724; in the data active means activity change below about -65%; inconclusive means mostly about -30% to -63%
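Homogeneous bead-based format: GST-tagged E1A captured on glutathione donor beads, His-tagged CtBP on nickel acceptor beads; compounds precede bead addition by 2 h at 37 °C.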
TDP1 cell CPT – DT40-hTDP1 cell growth loss with CPT | Potency, µM (doses to about 46.2 µM), most hits filed as inhibitors | actives 12% (n = 420,000) | chicken DT40 Tdp1-/-;hTDP1 cells + 20 nM CPT, ATP luminescence, 48 h; further: nearly all actives have a fitted effect of over 55% in size
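Chicken DT40 Tdp1-/- cells complemented with human TDP1, 400 cells/well, exposed to compounds plus 20 nM camptothecin for at least 48 h at 37 C; viability read as ATP content by CellTiter-Glo luminescence.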
Six1-Eya2 inh – Six1/Eya2 interaction inhibition; activity change, % (test concentration not listed); Q15475+O00167; actives 0.56% (n = 360,000); AlphaScreen GST-Six1/His-Eya2 binding, biochemical; stronger effect = lower value; in the data active means activity change below about -65%; inconclusive means mostly about -30% to -63%
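Homogeneous AlphaScreen proximity assay pairing GST-Six1 with His-tagged Eya2 (added as 5X mix: 250 nM and 500 nM) in 50 mM Tris pH 8.0, 300 mM NaCl, 1 mM TCEP. Glutathione donor and nickel acceptor beads; 1 h, 37 °C, dark.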
IL-1B inflam inh – blocks inflammasome-driven IL-1 beta release; THP-1 LPS/ATP IL-1B secretion, AlphaLISA, 16 h; stronger effect = lower value; activity change, % at 57.5 µM; actives 4.7% (n = 360,000); in the data active means activity change below about -50%; inconclusive means mostly about -30% to -49%
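THP-1 cells pretreated 1 hr with compounds (up to 57.5 uM final), then stimulated with LPS (250 ng/mL final) plus ATP (1.25 mM final); secreted IL-1B measured by AlphaLISA after 16 hr, decreased signal indicating inhibition.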
Hits are given with their value; 0 = inactive; ? = inconclusive; - = no result given; ! = repeats disagree. Unless noted, the call rests on the fitted dose curve; in most records, active means well fitted curve in the direction sought with a large enough effect; inconclusive means small, poorly fitted or top-dose-only effect, or another doubt; inactive means no such curve, though single readings can be large; an effect the other way counts as inactive or inconclusive.

SMILES	TDP1 inh	DT40 TDP1 no CPT	CtBP-E1A inh	TDP1 cell CPT	Six1-Eya2 inh	IL-1B inflam inh
O=C(CC1NC(=O)NC1=O)Nc1cccc2ccccc12 (stereo not drawn)	0	0	0	0	0	0
CCN(CC)S(=O)(=O)c1cccc(C(=O)N[C@H](C(=O)OCC(=O)Nc2ccccc2)C(C)C)c1	0	?	0	0	0	?
CCOC(=O)C1(Cc2ccc(OC)cc2)CCN(C(=O)Cn2cnnn2)CC1	-	0	0	0	0	0
CCOc1ccc(N(C(C)C(=O)NCCSc2ccc(Cl)cc2)S(C)(=O)=O)cc1 (stereo not drawn)	-	25.9µM	-	16.4µM	-	-
OCC(O)COc1cccc2ccccc12 (stereo not drawn)	0	0	-	0	-	-
O=C(/C=C/c1ccccc1)/C=C/c1ccccc1	-	-	0	5.17µM	0	-98.5
COc1cccc(/C=N/NC(=O)c2ccc([N+](=O)[O-])cc2Cl)c1O	0	4.6µM	-88	4.6µM	-89	0
COc1ccccc1-c1c(C(F)(F)F)oc2cc(OC(=O)c3cccc([N+](=O)[O-])c3C)ccc2c1=O	0	23µM	0	21µM	0	0
Cc1ccc(CSc2cn(CC(=O)N3CCCC3)c3ccccc23)cc1	0	16µM	-	16µM	-	-
CN(C)C(=O)c1ccc(Nc2nc(-c3cccs3)nc3ccccc23)cc1	-	7.31µM	0	10.3µM	0	-74.1
CN(C)CCCC1(c2ccc(F)cc2)OCc2cc(C#N)ccc21 (stereo not drawn)	0	?	0	0	0	0
O=C1OCC2=C1C(c1ccc3c(c1)OCO3)Sc1ccccc1N2 (stereo not drawn)	0	21µM	0	13µM	0	0
COc1c(C)cc(NC(=O)c2ccc3c(c2)NC(=O)CO3)cc1C	0	0	0	0	0	0
Nc1ccc(N2CCCCC2)c(S(=O)(=O)Nc2ccccc2Cl)c1	0	0	0	0	0	0
NC(=O)COc1ccc2cc(-c3ccc(F)cc3)c(=O)oc2c1	0	0	0	0	0	0
COc1ccc(-c2cc(-c3ccccc3O)[nH]n2)cc1OC	0	18µM	0	?	0	0
O=S(=O)(c1cccc(Cl)c1)N1CCC(c2nc3ccccc3[nH]2)CC1	0	18µM	0	21µM	0	0
CCOC(=O)CNC(=O)N1CCCC(C(=O)c2ccc3c(c2)OCO3)C1 (stereo not drawn)	0	0	-	0	0	0
CC1SC(c2ccc(F)cc2)NC1=O (stereo not drawn)	0	0	0	0	0	0
COc1cc(CN2CCN(C(O)(c3ccccc3)c3ccccc3)CC2)cc(OC)c1OC	-	15µM	0	?	0	-69
Fc1ccc(NC(=S)NC2CC3CCCC(C2)N3Cc2cccs2)cc1 (stereo not drawn)	0	0	0	0	0	?
CCOC(=O)c1sc(NC(=O)c2ccco2)nc1C	0	0	0	0	0	0
Cc1ccc(CN2CCC(NC(=O)c3ccccc3)CC2)cc1	-	18µM	0	?	0	0
Cc1ccc2nc3c(cc(C(=O)NCc4ccco4)c(=N)n3Cc3ccco3)c(=O)n2c1	0	20.6µM	0	?	0	0
COc1ccc(OC)c2sc(NC(=O)c3cccc(N4C(=O)CCC4=O)c3)nc12	0	0	0	0	0	0
SMILES	TDP1 inh	DT40 TDP1 no CPT	CtBP-E1A inh	TDP1 cell CPT	Six1-Eya2 inh	IL-1B inflam inh
CC1(C)Cc2c(sc3nc(NCCN4CCOCC4)n4ncnc4c23)CO1	0	?	0	0	0	0
CCCn1cnc2sc(C(N)=O)c(C)c2c1=O	0	0	0	0	0	0
CCc1ccccc1Nc1nc(-c2cccnc2)cs1	-	?	-	?	0	0
COc1ccc2cc3cc(C(=O)NCC4CCCO4)oc3nc2c1 (stereo not drawn)	0	0	0	0	0	-55.9
COCCCNC(=S)N1CCN(c2nc(-c3ccc(F)cc3)cs2)CC1	-	?	0	?	0	?
Cc1cccc(OC(C)C(=O)OCC(=O)N2CCN(c3ccccc3)CC2)c1 (stereo not drawn)	0	0	0	0	0	0
COc1ccc(-n2ncc(C(=O)NCCc3ccsc3)c2C2CCN(C(=O)OC(C)(C)C)CC2)cc1	0	?	-	23.1µM	-	-
CCCS(=O)(=O)c1cnc(C2COc3ccccc3O2)nc1N (stereo not drawn)	-	16µM	-	?	0	0
CCCc1ccc(OCc2ccc(C(=O)N3CCN(c4ccccn4)CC3)o2)c(OC)c1	0	20.6µM	0	?	0	0
CC(OC(=O)CN1C(=O)c2ccccc2C1=O)C(=O)NCc1ccccc1 (stereo not drawn)	0	0	0	0	0	0
Cc1cc(C(=O)N2CCCC(C(=O)c3ccc4ccccc4c3)C2)n(C)n1 (stereo not drawn)	0	21µM	0	?	0	0
Cc1ccc(S(=O)(=O)N2CCCc3cc(NS(=O)(=O)c4cc(F)ccc4F)ccc32)cc1	0	18µM	-	23µM	-	-
O=S1(=O)CCO[C@H]2CCCC[C@@H]2N1Cc1ccc(Cl)cc1	-	20µM	-	?	-	-
Cc1ccc(NC(=O)Cn2ncc(Cl)c(Cl)c2=O)cc1S(=O)(=O)N1CCCCC1	0	3.3µM	0	7.3µM	0	-75
CNS(=O)(=O)c1cn(CC(=O)Nc2ccc(F)cc2F)cc1S(=O)(=O)NC	0	0	-	0	-	-
CCCn1nc(C(=O)OCC(=O)c2c(N)n(C)c(=O)n(C)c2=O)c2ccccc2c1=O	0	0	0	0	0	0
CCN1CCN(C(c2cccs2)C(C)NS(=O)(=O)c2ccc(Br)cc2)CC1 (stereo not drawn)	0	26µM	0	?	0	0
CNC(=S)Nc1cc(OC)ccc1OC	0	0	0	0	0	0
O=C(O)c1ccc(N2C(=O)CC(N3C(=O)/C(=C/c4ccc(Cl)cc4)SC3=S)C2=O)cc1 (stereo not drawn)	0	?	0	?	0	0
CCOC(=O)C1CCCN(C(=O)CN2C(=O)C(CC)Oc3ccc(C)cc32)C1 (stereo not drawn)	0	0	0	?	0	0
S=C1NCCNC(=S)NCCOCCN1	0	0	0	0	0	0
Cc1ccc(Oc2nnc(-c3ccccc3)cc2C#N)cc1	0	0	0	0	0	0
COc1ccc(Cl)cc1CC=NNC(=O)c1cccc(C)c1O	-	13µM	0	13µM	0	0
Cc1c(CNC2CCC(C)CC2)c(C(=O)O)c(C)n1Cc1ccccc1 (stereo not drawn)	0	0	0	0	0	0
CC(=O)OCC(=O)N1N=C(c2ccc3ccccc3c2)CC1c1ccccc1 (stereo not drawn)	0	0	0	0	0	0
CCN(CC)c1nc2cc(C)ccc2cc1/C=C(\C#N)C(N)=O	0	?	0	?	0	-58
Cc1nc(N)sc1-c1csc(Nc2cccc(O)c2)n1	0	?	?	?	-69	0
